High-throughput results as filed in PubChem.
Only some compounds are listed: those with a hit (about 4.8% of all), similar ones and a draw of the others.
hgDAF12 agonist – activates the H. glycines DAF-12 receptor ligand-binding domain. HEK293 GAL4-hgDAF12 UAS-luciferase reporter, agonist luminescence; normalized to butyrate control. activation, % at 6.8 µM. actives 1.8% (n = 370,000);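 active = activation above a cutoff set at the mean of all screened compounds plus 3 SD, cut at about 10% in these data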
ssDAF12 agonist – S. stercoralis DAF-12 activation, primary screen; HEK293 ssDAF-12/GRIP1 lit1-tk-luc reporter, luminescence; % of 3 µM dafachronic acid response; activation, % at 6.8 µM; actives 1% (n = 370,000); AID 652126;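 active = activation above the mean over all tested compounds plus 3 SD, cut at about 0.9% in these data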
DAX1 inh-1 – DAX1 (NR0B1) inhibition, primary screen | HEK293T StAR-luciferase reporter, SF-1/DAX-1 repression relief | inhibition, % at 6.8 µM | actives 1.1% (n = 370,000) | AID 652010;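 active = inhibition above the mean over all tested compounds plus 3 SD, cut at about 3.6% in these data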;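 note: higher inhibition means more luminescence from relief of DAX-1 repression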
NR1D1 modulator – modulators of human Rev-erb alpha DNA binding | Rev-erbα–FITC-DNA binding, fluorescence polarization, 90 min | P20393 | activity, % at 10 µM | actives 0.79% (n = 370,000) | AID 1259318;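 active = activity above about 14%, limit read from the data; passing the limit was not always enough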
hcDAF12 agonist – activates DAF-12 receptor from parasite H. contortus; HEK293 hcDAF-12 lit1-tk-luc reporter, luminescence; 0% DMSO, 100% Δ7-dafachronic acid; activation, % at 6.8 µM; actives 1.4% (n = 370,000); AID 652067;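 active = activation above the mean of all tested compounds plus 3 SD, cut at about 5.5% in these data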
DAX1 inh-2 – inhibitors of human orphan nuclear receptor DAX1 (NR0B1); inhibition, % at 6.75 µM; actives 0.99% (n = 340,000); AID 504766; HEK293 Gal4-DAX1 luciferase reporter, luminescence;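 active = inhibition above the mean over all tested compounds plus 3 SD, cut at about 4.2% in these data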;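 note: inhibition shows as a rise in luminescence from relieved DAX1 repression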
Target sequence (P51843 207-470 limits assumed): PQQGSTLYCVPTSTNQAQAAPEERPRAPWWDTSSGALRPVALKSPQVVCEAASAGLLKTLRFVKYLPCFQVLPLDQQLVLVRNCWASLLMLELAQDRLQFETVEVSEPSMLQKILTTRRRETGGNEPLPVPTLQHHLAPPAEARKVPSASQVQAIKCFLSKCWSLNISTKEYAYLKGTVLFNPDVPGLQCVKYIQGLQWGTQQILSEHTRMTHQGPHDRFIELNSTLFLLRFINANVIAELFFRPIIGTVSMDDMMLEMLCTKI
Numbers stand for hits; n = inactive; x = no result shown.

SMILES	hgDAF12 agonist	ssDAF12 agonist	DAX1 inh-1	NR1D1 modulator	hcDAF12 agonist	DAX1 inh-2
Cc1cc(S(=O)(=O)Nc2ccc(C(=O)NCC3(N(C)C)CCCCC3)cc2)ccc1F	n	n	n	n	n	n
COC(=O)[C@]12C[C@H](CC(=O)NCCc3ccccc3OC)C(=O)N(CCC3=CCCCC3)C1=C[C@H](COCc1ccccc1)O[C@@H]2C	n	n	n	n	n	x
Cc1nn(-c2ccccc2)c2sc(C(=O)NNC(=O)COc3ccccc3)cc12	n	1.6	n	n	n	n
CCN(Cc1cc(=O)[nH]c2ccccc12)C(=O)C(C)C	n	0.9	n	n	n	n
CC(=O)c1cccc(-c2csc(N3CCC(C(N)=O)CC3)n2)c1	n	n	n	n	n	n
CCOC(=O)[C@]12CCCC=C1N(CCCOC)C(=O)[C@@H]2CC(=O)NCc1cccc2ccccc12	n	n	n	n	n	x
COc1ccc(-n2c(SCC(N)=O)nnc2-c2ccco2)cc1	n	n	n	n	n	4.5
COC(=O)[C@]12C[C@H](CC(=O)NCCC(C)C)C(=O)N(Cc3cccc4ccccc34)C1=C[C@H](C(C)C)O[C@@H]2C1CC1	n	n	n	n	n	x
Cc1ccc(NC(=O)Cc2nnc(SCC(=O)NC3CCCC3)n2C)cc1	n	n	n	n	6.3	n
CCOc1ccc2nc(NC(=O)c3ccoc3C)sc2c1	11	n	n	n	6.2	n
CCC(=NCCc1ccc(OC)c(OC)c1)c1ccccc1O	n	n	n	n	n	6.1
O=[N+]([O-])c1ccc(NN=Cc2ccccc2)nc1	n	n	n	n	n	n
COc1cccc(C2=NNC(=NCc3ccccc3)SC2)c1	13	n	n	n	n	n
CC(=O)O[C@H]1CC[C@]2(C)C3CC[C@]4(C)[C@@H]([C@H](C)/C=C/[C@H](C)C(C)C)CC[C@H]4[C@@]34C=C[C@]2(C1)N(C(=O)c1ccccc1)O4 (stereo partly specified)	n	n	n	n	n	x
COc1ccc(-c2cc(-c3nnc(SCC(=O)N4CCOCC4)n3N)[nH]n2)cc1	n	n	n	n	n	x
COC(=O)c1sccc1NC(=O)c1ccc(C)o1	n	n	n	n	n	n
COc1ccc(CC(=O)N2CCN(C(=O)c3ccc4nc(C)n(C5CCCC5)c4c3)CC2)cc1	n	n	n	n	n	x
O=C(OCc1nc2ccccc2s1)c1cc2ccccc2oc1=O	n	0.9	n	n	6.2	x
C[C@H](c1ccccc1)N1C[C@@H](COCc2ccccc2)Oc2cccc(Oc3ccc(F)cc3)c2S1(=O)=O	n	n	n	n	n	x
C=CCn1c(C)cc(C(=O)CSc2nc(N)cc(N)n2)c1C	n	n	n	n	n	4.6
CCOc1cccc(C(=O)NC2=NCCS2)c1	n	n	n	n	n	8.1
O=C(O)CSCC(=O)Nc1ccccn1	n	n	n	n	n	5.4
COc1ccccc1NC(=O)O[C@@H]1CC[C@@]23CCCN2C(=O)CCC[C@H]3C1	n	n	x	n	n	x
COc1ccc(CNC(=O)C2CC(c3ccc(OC)cc3)=NO2)cc1 (stereo unspecified)	n	n	n	n	n	n
Cc1cc2nc(-c3ccc(F)cc3)c(Cc3cccc(Cl)c3)n2c(C)c1Br	n	1.5	n	n	5.6	x
SMILES	hgDAF12 agonist	ssDAF12 agonist	DAX1 inh-1	NR1D1 modulator	hcDAF12 agonist	DAX1 inh-2
CCc1ccc(C(=O)NNC(=O)CC2OC(=O)c3ccccc32)cc1 (stereo unspecified)	n	1.0	n	n	n	n
N/C(=N\OC(=O)c1ccc(Cl)cc1Cl)c1cccnc1	11	n	n	n	n	n
COC(=O)[C@]12C[C@H](CC(=O)NCCCN3CCCC3=O)C(=O)N(Cc3ccc4c(c3)OCO4)C1=C[C@H](C(C)(C)C)O[C@@H]2C	n	n	n	n	n	x
COc1ccc(OC)c(C(=O)CSc2nnc(SCc3cccc4ccccc34)s2)c1	n	n	n	n	n	x
Cc1cccnc1NC(=S)NC(=O)/C=C/c1ccccc1	12	n	n	n	n	n
O=C(c1ccc(Cl)c(Cl)c1)N1CCC(Oc2cccnc2)CC1	n	n	n	n	n	x
O=C(Nc1nnc(/C=C/c2ccccc2)s1)c1ccco1	n	1.6	n	n	n	n
CCC(=O)Nc1nn(C)c2nc3c(C)cccc3cc12	n	n	n	n	n	n
COc1ccc2[nH]c3c(c2c1)CCN[C@]31C(=O)N(Cc2cn(Cc3ccccc3)nn2)c2ccc(F)cc21	n	n	n	n	n	x
Cc1nn(-c2ccccc2)c(N)c1C(O)(CSc1nccn1C)C(F)(F)F (stereo unspecified)	n	0.9	n	n	n	n
COc1cccc(/C=C2\CC3(OC(=O)C4CCCC4)CCCN2C3)c1 (stereo unspecified)	n	n	n	n	n	x
Cc1cc(-n2c(=O)[nH]c(=O)n(C)c2=O)ccc1Oc1ccc(S(=O)(=O)C(F)(F)F)cc1	x	x	x	n	x	x
O=C(NCCc1cccs1)C1CC(c2ccc([N+](=O)[O-])cc2)=NO1 (stereo unspecified)	n	n	n	n	5.8	n
Cc1cc(C)nc(CC(N)=O)n1	n	n	n	n	n	5.9
O=S(=O)(N[C@@H]1CCCC[C@@H]1N1CCOCC1)c1ccc(Cl)cc1	n	n	x	n	n	x
COc1ccc(OC)c(-c2nnc(SCC(=O)N3CCOCC3)o2)c1	n	n	n	n	n	n
CCOC(=O)c1nnc(-c2ccccc2)o1	n	n	n	n	n	n
FC(F)Oc1ccc(NC(=S)N2CCc3ccccc32)cc1	n	1.4	n	n	n	n
CC(C)[C@H]1COc2c3ccccc3nn21	n	n	n	n	n	x
COc1ccccc1CCn1cnc(-c2ccc(OC)c(OC)c2)c1CC(C)C	n	n	n	n	n	x
CCOC(=O)N1C(=O)C[C@](Sc2ccc(OC)cc2)(C(=O)N2CCCC2)[C@H]1c1ccc(OC)cc1	n	n	n	n	n	x
C[C@@H]1ON(C)[C@H]2C[C@H]3c4cc(N5CCN(C)CC5)ccc4CCN3C[C@@H]12	n	n	n	n	n	x
CCN(CC)CC(O)Cn1c(-c2cccc(Cl)c2)nc2cc(C)c(C)cc21 (stereo unspecified)	n	n	n	n	n	4.2
COc1ccccc1N(C)S(=O)(=O)c1ccc(C(=O)NCc2ccccc2CN2CCCC2)cc1	n	n	4.2	n	n	n
NS(=O)(=O)c1ccc(NC(=O)COC(=O)/C=C/c2ccc([N+](=O)[O-])cc2)cc1	n	3.0	n	n	n	n
O=C(CC12CC3CC(CC(C3)C1)C2)NC(=S)N1CCCCC1	n	1.2	n	n	n	n
O=C(CCn1nnc(-c2cccs2)n1)N1CCOCC1	n	n	n	n	n	x
COc1cccc(-c2ccc3c(c2)[C@@H]2C[C@H]4[C@@H](CN2CC3)[C@H](C)ON4C)c1	n	n	n	n	n	x
Cc1cccc(/C=N/NC(=O)c2ccc(Br)cc2)c1	12	n	n	n	n	n
COc1ccc(CNS(=O)(=O)c2cc3c(cc2Br)CC(C)N3C(C)=O)cc1 (stereo unspecified)	n	n	n	n	n	x
